Assay outcomes from PubChem.
YB-1 expression: YB-1 expression inhibition | U2OS, qRT-PCR YB-1 vs CDIP delta delta Cp, 16 h; active compounds read high; zero = DMSO, each unit about twofold | delta delta Cp (YB-1 minus CDIP) (no concentration beside the values) | 0.37% of 30,000 active | AID 434959;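 active = delta delta Cp rounded down to an integer at or above 3, about 3 SD of DMSO wells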;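 also: higher means less YB-1 transcript or more CDIP transcript relative to DMSO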
PD-1 reversal: activators reversing PD-1 mediated T-cell inhibition. primary human CD4 T cells, PD-L1 beads, CellTiter-Glo 96 h. activation, % (test concentration not listed). 29,000 tested, under 10 active; call rule not given here
U2OS ROS induce: cancer cell ROS induction. AID 624156. U2OS ROS induction, H2DCF-DA fluorescence. 2% of 46,000 active. ROS induction (% of piperlongumine), % at 10 µM; in the data active = ROS induction above about 79%, passing the limit was not always enough
Hits are given with their value; 0 = inactive; - = no result shown. Shown are actives, neighbours in structure and some others; about 2.3% of the full set was active somewhere.

SMILES	YB-1 expression	PD-1 reversal	U2OS ROS induce
Cc1cc(C(=O)Oc2c(C)cc(C(=O)O)c(O)c2C)c(O)c(C)c1O	0	0	0
N#Cc1c(C(F)(F)F)cc(C2CC2)nc1SCCN1CCCCC1	-	-	0
Cc1ccc(C)c(-c2csc(N)c2C#N)c1	-	-	0
C[C@H]1CN([C@@H](C)CO)C(=O)Cc2cc(NC(=O)CCN3CCOCC3)ccc2O[C@@H]1CN(C)Cc1ccc(Oc2ccccc2)cc1	0	0	0
COC(=O)C(CC#Cc1ccc2c(c1)[C@]1(C(=O)N2)[C@H](c2ccc(OCCO)cc2)N2[C@H](c3ccccc3)[C@H](c3ccccc3)OC(=O)[C@H]2[C@@H]1C(=O)N1CCCCCCC1)C(=O)OC	0	-	127.8
O=C1O[C@@H](c2ccccc2)[C@@H](c2ccccc2)N2[C@@H](c3ccc(OCCO)cc3)[C@]3(C(=O)Nc4ccc(C#CC5(O)CCCCCC5)cc43)[C@@H](C(=O)N3CCCCCCC3)[C@H]12	0	-	135.2
O=C(Nc1csc2ccccc12)N1CCN(C(c2ccccc2)c2ccccc2)CC1	-	-	0
N#CCCN(/N=C/c1ccccc1)C1=NS(=O)(=O)c2ccccc21	0	0	128.4
C[C@@H]1CN([C@H](C)CO)C(=O)Cc2cc(NS(=O)(=O)c3ccc(Cl)cc3)ccc2O[C@H]1CN(C)C(=O)Nc1ccc(F)cc1	0	-	0
COc1ccc(CN(C)C[C@@H]2OCCCC[C@@H](C)Oc3ccc(NS(=O)(=O)c4ccc(OC)cc4)cc3C(=O)N([C@H](C)CO)C[C@@H]2C)cc1	0	0	172
COc1ccc2c(Sc3ccc(Cl)cc3)c(C(=O)NCCCN3CCN(C)CC3)[nH]c2c1	-	-	0
CCn1cc(SCC(=O)N2N=C(c3cccs3)CC2c2ccc(C)cc2)c2ccccc21 (stereo not given)	-	-	0
Cc1ccc(C)c(NC(=O)C2CN(S(=O)(=O)c3ccccc3)CCN2S(=O)(=O)c2ccccc2)c1 (stereo not given)	-	0	0
COCCOC(=O)N1C(=O)[C@@]2(c3ccccc31)[C@H](C(N)=O)[C@H]1C(=O)O[C@H](c3ccccc3)[C@H](c3ccccc3)N1[C@@H]2c1ccc(O)cc1	0	-	0
CSc1nc(-c2cccnc2)nc(-c2ccc(OC(F)(F)F)cc2)c1C#N	0	0	0
CCOC(=O)c1c(-c2ccccc2)csc1NC(=O)Cn1cnc2ccccc2c1=O	-	0	0
C[C@@H]1CCCCO[C@@H](CN(C)Cc2ccc(Cl)c(Cl)c2)[C@@H](C)CN([C@H](C)CO)C(=O)c2cc(NC(=O)Cc3ccccc3)ccc2O1	0	0	131
O=C1O[C@@H](c2ccccc2)[C@@H](c2ccccc2)N2[C@@H](c3ccc(OCCO)cc3)[C@]3(C(=O)Nc4ccc(C#CC5=CCCCC5)cc43)[C@@H](C(=O)N3CCN(c4ncccn4)CC3)[C@H]12	0	-	0
CC1(C)CC(NC(=O)c2ccc(-n3cnnn3)cc2)CC(C)(C)N1	-	-	0
CC(C)(C)c1cc(Sc2nc(N3CCOCC3)nc(N3CCOCC3)n2)cc(C(C)(C)C)c1O	-	-	0
FC(F)(F)c1ccc(-c2n[nH]c(=S)s2)nc1	0	0	0
Cc1ccc(S(=O)(=O)N(C)C[C@@H]2Oc3ccc(NC(=O)Cc4ccccc4)cc3C(=O)N([C@H](C)CO)C[C@H]2C)cc1	0	0	0
O=C1O[C@H](c2ccccc2)[C@H](c2ccccc2)N2[C@H]1[C@@H](C(=O)N1CCCCCCC1)[C@]1(C(=O)Nc3ccc(C#CC4=CCCCC4)cc31)[C@H]2c1ccc(OCCO)cc1	0	-	100.4
COc1ccc(S(=O)(=O)N(C)C[C@H]2Oc3ccc(NC(=O)Nc4ccccc4)cc3CC(=O)N([C@H](C)CO)C[C@H]2C)cc1	0	0	0
COc1c(Cc2ccccc2O)c(O)c(Cc2ccccc2O)c(O)c1C(=O)CCc1ccccc1	0	0	0
SMILES	YB-1 expression	PD-1 reversal	U2OS ROS induce
COc1ccc(S(=O)(=O)Nc2ccc3c(c2)CC(=O)N([C@@H](C)CO)C[C@@H](C)[C@@H](CN(C)C(=O)Nc2ccc4c(c2)OCO4)O3)cc1	0	0	81
Cc1nc2c3ccccc3n3c(CCCC(=O)NCCc4ccc(Cl)cc4)nnc3n2n1	-	-	0
COC(=O)CCCCCCC(=O)N/N=C/c1ccc([N+](=O)[O-])s1	0	-	0
Cc1ccc(NC(=O)CC2NC3CCCCC3NC2=O)cc1Cl (stereo not given)	-	0	0
COc1ccc(CN(C)C[C@H]2Oc3ccc(NS(=O)(=O)c4ccc(Cl)cc4)cc3C(=O)N([C@@H](C)CO)C[C@@H]2C)cc1	0	0	0
COc1cc(O)c(C(=O)CCc2ccc(OC)c(OC)c2)c(OC)c1	4.91	0	0
C[C@H]1CN([C@@H](C)CO)C(=O)c2cc(NC(=O)Nc3cccc4ccccc34)ccc2O[C@@H]1CN(C)C(=O)Nc1ccccc1	0	0	0
Cc1ccc(CS(=O)Cc2ccc(C(=O)N3CCN(Cc4ccccc4)CC3)o2)cc1 (stereo not given)	-	-	0
C=C1C(=O)O[C@@H]2C[C@@]3(C)CC(=O)C=C(C)C3C[C@H]12 (stereo not given in full)	0	0	111.1
O=C(CSc1nnc(-c2ccncc2)n1-c1ccccc1)Nc1ccc(C(F)(F)F)cc1	-	0	0
COc1ccccc1OCCCSc1nc(-c2ccccc2)cc(=O)[nH]1	-	0	125.9
O=C(Cn1ccc([N+](=O)[O-])n1)NCc1ccccn1	-	0	0
C=CCNC(=O)[C@H]1[C@@H]2C(=O)O[C@@H](c3ccccc3)[C@@H](c3ccccc3)N2[C@@H](c2ccc(OCCO)cc2)[C@]12C(=O)N(C(=O)OCCOC)c1ccc(C#CC3=CCCCC3)cc12	0	-	121.9
COc1cc2c(cc1OC)N1C(=O)C[C@]34C=CCN5CC[C@@H]2[C@@H](CC3)[C@]514	0	-	86
COc1cc(O)c(Oc2cc(C)cc(O)c2C(=O)O)c(CO)c1	0	0	0
COc1ccc(C)cc1NC(=O)CSc1nnc(-c2ccc(C(C)(C)C)cc2)n1C	-	0	93
C[C@H]1CN([C@@H](C)CO)C(=O)c2cccc(NC(=O)c3nc4ccccc4s3)c2O[C@H]1CN(C)Cc1ccccc1	0	0	0
COC(=O)c1nn(-c2ccccc2)c(=O)c2c(N)sc(C)c12	-	-	0
COc1ccc(S(=O)(=O)Nc2cccc3c2O[C@H](CN(C)Cc2ccc(Oc4ccccc4)cc2)[C@@H](C)CN([C@H](C)CO)C3=O)cc1	0	0	96.5
CC(C)NC(=O)Nc1ccc2c(c1)CC(=O)N([C@H](C)CO)C[C@@H](C)[C@@H](CN(C)Cc1ccc(Oc3ccccc3)cc1)O2	0	0	129
C[C@H]1CN([C@@H](C)CO)C(=O)c2cccc(NC(=O)c3nc4ccccc4s3)c2O[C@H]1CN(C)Cc1ccc(C(=O)Nc2ccccc2N)cc1	0	0	172.0
C=CCNC(=O)[C@@H]1[C@H]2C(=O)O[C@H](c3ccccc3)[C@H](c3ccccc3)N2[C@H](c2ccc(OCCO)cc2)[C@@]12C(=O)Nc1ccc(C#CC3=CCCCC3)cc12	0	-	0
O=C(NCCS(=O)(=O)Cc1ccc(F)cc1)c1c(F)cccc1Cl	-	-	0
CC(C(=O)O)c1ccc(C(=O)c2cccs2)cc1 (stereo not given)	6.85	0	0
Cc1cc(C)c2c(=O)[nH]c(SCC(=O)c3cccs3)nc2n1	-	0	0
SMILES	YB-1 expression	PD-1 reversal	U2OS ROS induce
CCCCc1cc(=O)oc2cc3oc4c(c3cc12)CCCC4	-	-	0
CCOC(=O)c1nnn2c1nc(Sc1nc3ccccc3o1)c1ccccc12	0	0	108
O=C(CSc1nc2ccccc2c(=O)n1-c1ccc(Cl)cc1)Nc1ccc(Cl)cc1Cl	-	0	0
COc1ccc2nc(SCC(=O)NC3CCCC3)[nH]c2c1	-	0	0
C[C@@H]1CN([C@H](C)CO)C(=O)c2cccc(NC(=O)CCCCCC(=O)Nc3ccccc3N)c2O[C@@H]1CN(C)Cc1ccc2c(c1)OCO2	0	0	0
C[C@@H]1CN([C@H](C)CO)C(=O)c2cc(NC(=O)CCN3CCOCC3)ccc2O[C@H]1CN(C)S(=O)(=O)c1ccccc1	20	0	0
C[C@@H]1CN([C@H](C)CO)C(=O)c2cc(NC(=O)Cc3cn(C)c4ccccc34)ccc2O[C@H]1CN(C)Cc1ccc2c(c1)OCO2	0	0	0
C[C@H](CO)N1C[C@H](C)[C@H](CN(C)Cc2ccc(Oc3ccccc3)cc2)Oc2c(NC(=O)c3nc4ccccc4s3)cccc2C1=O	0	0	0
C[C@H]1CN([C@@H](C)CO)C(=O)c2cccc(NS(=O)(=O)c3ccc(Cl)cc3)c2O[C@H]1CN(C)Cc1ccc(Oc2ccccc2)cc1	0	0	0
COc1ccc(CN(C)C[C@H]2Oc3ccc(NC(=O)c4ccncc4)cc3C(=O)N([C@H](C)CO)C[C@@H]2C)cc1	0	0	0
CC1=Nc2ccc(C(F)(F)F)cc2C1(C)C	0	0	0
CCn1c(-c2ccccc2Cl)nc2ccccc21	-	-	0
